An excerpt weighted towards active compounds, which were near 4.2% of everything screened.
ClpP mod: qHTS Assay for Activators of ClpP; Potency, µM (highest dose often 57.5 µM); hit rate 1.9% among 340,000; ATP-dependent Clp protease proteolytic subunit (Bacillus subtilis (strain 168)), P80244; AID 651965, 2013; purified B. subtilis ClpP, FRET peptide cleavage, 20 min; active = well fitted falling curve with a large enough effect; inconclusive = small, poorly fitted or top-dose-only effect; inactive = no such curve, though single readings can be large or run the other way; note: the source files actives as falling curves though it sought activators and does not explain the sign; nearly all actives have a fitted effect of over 65% in size
Target sequence (P80244 whole entry, looked up): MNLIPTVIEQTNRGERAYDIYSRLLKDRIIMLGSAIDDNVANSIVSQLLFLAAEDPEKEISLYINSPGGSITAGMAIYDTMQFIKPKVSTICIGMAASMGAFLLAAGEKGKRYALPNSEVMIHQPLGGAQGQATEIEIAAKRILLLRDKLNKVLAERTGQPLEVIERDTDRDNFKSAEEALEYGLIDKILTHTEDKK
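Buffer: 100 mM Tris/HCl pH8, 100 mM KCl, 0.05% low protease BSA, 2.5% glycerol, 0.01% Tween-20. ClpP 10 microg/mL final; 20 min RT; delta FRET normalized to ADEP and DMSO controls.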
Sfp PPTase inh: Sfp phosphopantetheinyl transferase inhibition | Q9F4F7 | Biochemical Sfp PPTase activity, qHTS | Potency, µM, usual class: inhibitors | hit rate 3.5% among 310,000;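 note: the enzyme is Sfp with the accession as filed and its product quenches rhodamine fluorescence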
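Reaction rates are the 30-min fluorescence difference (ex 525, em 598 nm) in wells containing 15 nM Sfp, 5 uM rhodamine-CoA and 12.5 uM BHQ-2-YbbR at pH 7.6 with 10 mM MgCl2.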
TCR act: activates T cell receptor signaling | AID 504894 | Potency, µM (series often up to 9.22 µM), hits mostly activators | primary human leukocytes, anti-CD3, IL-2 HTRF, 48 h | 330,000 tested, under 10 active
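IL-2 produced over 48 hr by a-CD3 bead-stimulated primary human leukocytes exposed to compounds was detected with a homogeneous time-resolved FRET immunoassay, 665nm acceptor signal after 320nm excitation.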
uPA generation: blocks generation of uPA at the cell surface | cell surface uPA generation assay, qHTS | Potency, µM (titrated, usually from 38.3 µM), hits mostly inhibitors | hit rate 0.31% among 330,000; active = well fitted inhibition curve with a large enough effect; inconclusive = small, poorly fitted or top-dose-only effect; inactive = no such curve, though single readings can be large or run the other way; tested in mouse RAW 264.7 cells; note: nearly all actives have a fitted effect of over 55% in size
Of the large screens only hits and unclear results are named; the others gave an inactive call; ! = not confirmed by another sample. Unless noted, calls come from the whole dose curve; as a rule, active = well fitted curve in the direction sought with a large enough effect; inconclusive = small, poorly fitted or top-dose-only effect, or another doubt; inactive = no such curve, though single readings can be large; an effect the other way counts as inactive or inconclusive.

CC(=O)N1CN(Cc2ccccn2)Cc2c1sc1c2CCCC1	Sfp PPTase inh 45µM
CN(C)C(=O)CN1C(=O)c2cccc3cccc1c23	none (no result: TCR act)
COc1ccc(/C=C/C(=O)NCc2ccccn2)cc1OC	none (no result: ClpP mod)
CC(C)CCn1c(=O)c2sccc2n2c(CCCC(=O)Nc3ccc(C(C)C)cc3)nnc12	none (no result: Sfp PPTase inh, TCR act, uPA generation)
COC(=O)COc1ccc(C(C2C(=O)CC(C)(C)CC2=O)C2C(=O)CC(C)(C)CC2=O)cc1	Sfp PPTase inh 56µM
Cc1ccc2nc(-c3cccc(NC(=O)c4cccc5c(Cl)cccc45)c3)oc2c1	none (no result: Sfp PPTase inh, TCR act, uPA generation)
CC(C)CCN1CCN(Cc2cccc(C(F)(F)F)c2)CC1CCO (configuration not stated)	none
CCCOc1ccc(-c2nc(C#N)c(N3CCN(C)CC3)o2)cc1	ClpP mod 32µM
O=C(CCCn1c(=O)c2cccn2c2ccccc21)Nc1cccc(Cl)c1	none (no result: Sfp PPTase inh, TCR act, uPA generation)
COc1ccc(Cn2c(=S)[nH]c3cc(OC)c(OC)cc3c2=O)cc1	none
COc1ccc(NC(=O)c2c(C)oc3ccc(O)c(CN4CCOCC4)c23)cc1	none (no result: Sfp PPTase inh, TCR act, uPA generation)
O=C(NCC(c1ccc(Cl)cc1)N1CCCCC1)c1ccccc1F (configuration not stated)	none (no result: Sfp PPTase inh, TCR act, uPA generation)
C=C1C(O)[C@@H]2O[C@]3(CC[C@H](/C=C/C(C)[C@@H]4CC(C)=CC5(O[C@H](C[C@@](C)(O)CO)CCC5O)O4)O3)CC[C@H]2O[C@@H]1C(O)CC(C)[C@H]1OC2(CCCCO2)CCC1C (some centres not stated)	uPA generation inconclusive (no result: Sfp PPTase inh)
COc1cc2[nH]c(=S)n(CCN3CCOCC3)c(=O)c2cc1OC	Sfp PPTase inh 18µM
C=C1c2ccccc2O[C@H](C(=O)OCC)[C@@H]1CC(C)(C)c1ccccc1	none (no result: ClpP mod, TCR act, uPA generation)
O=C1CN(CC(=O)Nc2ccc(SC(F)F)cc2)CCN1	none (no result: ClpP mod)
CCCCC(=O)Oc1ccc2oc(-c3ccc(OC)cc3)cc(=O)c2c1	none (no result: Sfp PPTase inh, TCR act, uPA generation)
CC(C)c1nc(SCC(=O)N2CCCc3ccccc32)c2c(=O)n(C)c(=O)n(C)c2n1	Sfp PPTase inh 45µM
Brc1ccc(OCCCOc2cccc3cccnc23)cc1	none (no result: ClpP mod)
Cn1cc(C2=C(c3cn(CCCSC(=N)N)c4ccccc34)C(=O)NC2=O)c2ccccc21	Sfp PPTase inh 50µM (no result: TCR act, uPA generation)
Cc1nc(N=Nc2cc(S(=O)(=O)O)c3cc([N+](=O)[O-])cc(S(=O)(=O)O)c3c2)c(COP(=O)(O)O)c(C=O)c1O	Sfp PPTase inh 39.8µM! (no result: TCR act, uPA generation)
CN(C)S(=O)(=O)c1cccc(COc2ccccc2C(=O)Nc2ccccc2)c1	none
N#C/C(C(=O)c1ccccc1)=C1/SC=C(N)N1c1ccccc1	Sfp PPTase inh 35µM (no result: ClpP mod, TCR act, uPA generation)
NNC(=S)Nc1c(F)cc(F)cc1Br	Sfp PPTase inh 79.4µM (no result: ClpP mod)
O=C(Nc1cc(Cl)cc(Cl)c1)C(NCCO)c1ccccc1 (configuration not stated)	Sfp PPTase inh 35.5µM (no result: uPA generation)
Cc1ccc(C(=O)CSc2nc(C(C)C)nc3ccccc23)cc1	Sfp PPTase inh 39.8µM
Cn1ccnc1SCC(=O)c1ccc2ccccc2c1	none (no result: ClpP mod)
Cc1ccc(S(=O)(=O)Nc2c(C)n(C)n(-c3ccccc3)c2=O)cc1C(=O)OC(C)C(=O)N(C)c1ccccc1 (configuration not stated)	none (no result: ClpP mod)
C[C@@H](CO)NC(=O)c1ccc2c3n(nc2c1)-c1ccccc1CO3	uPA generation 1.1µM
O=C(c1ccc(F)cc1F)N1CCC(c2nc(-c3ccc(S(=O)(=O)N4CCCC4)cc3)no2)CC1	none (no result: Sfp PPTase inh, TCR act, uPA generation)
COc1ccc(C(=S)N2CCC(C(N)=O)CC2)cc1Br	Sfp PPTase inh 39.8µM (no result: ClpP mod)
OCCn1nc2c3ccccc3nc-2n(-c2ccccc2)c1=S	Sfp PPTase inh 50µM
O=C(CSc1ccc(-c2ccco2)nn1)Nc1ccc(F)cc1F	Sfp PPTase inh 50µM
COc1cc2cnc(-c3ccccc3)c(-c3ccc(C(F)(F)F)cc3)c2cc1OC	ClpP mod inconclusive (no result: Sfp PPTase inh)
CCC(=O)c1c[nH]c(C(=O)NCCCN2CCOCC2)c1	none
Cc1ccc(NC(=O)c2c(NC(=O)Cc3ccccc3)sc3c2CCCC3)cc1	ClpP mod 22µM (no result: Sfp PPTase inh, TCR act, uPA generation)
CC(=O)Nc1nonc1-c1nnc(SCC(=O)Nc2ccccc2)n1-c1ccccc1	none (no result: Sfp PPTase inh, TCR act, uPA generation)
c1ccc(-c2nc3ccccc3o2)nc1	ClpP mod 13µM
Cc1ccccc1/C=N/Nc1nc2ccccc2c(=O)n1O	Sfp PPTase inh 32µM (no result: ClpP mod)
Cc1ccc(NC(=O)N(Cc2ccc3c(c2)OCO3)Cc2cc3cc4c(cc3[nH]c2=O)OCCO4)cc1	ClpP mod inconclusive
CCOc1ccccc1Nc1cc2n(c(=O)n1)CCc1cc(OC)c(OC)cc1-2	none (no result: ClpP mod)
CCc1ccc2[nH]c(=O)c(C(c3nnnn3Cc3ccco3)N3CCC(C)CC3)cc2c1 (configuration not stated)	none
Cc1cc(Sc2nc(N)ncc2[N+](=O)[O-])ncn1	Sfp PPTase inh 22µM (no result: ClpP mod)
Cc1ccc(-n2nnnc2CNC(=O)c2cc(C(F)(F)F)cc(C(F)(F)F)c2)cc1C	none (no result: Sfp PPTase inh, TCR act, uPA generation)
O=C(NNC(=O)c1ccncc1)Nc1cc(Cl)ccc1Cl	none (no result: ClpP mod, Sfp PPTase inh)
O=C(NNc1nc2ccccc2s1)Nc1ccc(F)cc1	Sfp PPTase inh 100µM
COc1ccc(NC(=O)CN(C)C(=O)/C=C/c2ccc(OCc3ccccc3)cc2)cc1	ClpP mod 28µM (no result: uPA generation)
COc1cc(CN2CCNC(=O)C2CC(=O)N2CCCN(C(C)=O)CC2)cc(OC)c1 (configuration not stated)	ClpP mod 15.8µM
Cc1ccc(C)c(N(CC(=O)NCCc2ccccc2)C(=O)CCC(=O)Nc2ccccn2)c1	none (no result: ClpP mod)
N#Cc1ccccc1NC(=O)Nc1cccc(Cl)c1	ClpP mod 28µM
Clc1ccc2oc(-c3ccccn3)nc2c1	ClpP mod 16µM
CNS(=O)(=O)c1ccc(NC(=S)Nc2ccc3c(c2)OCO3)cc1	Sfp PPTase inh 45µM (no result: ClpP mod)
CC(C)c1nnc2n1N=C(c1ccc(Cl)cc1)CS2	none
O=C(NCC(c1ccco1)N1CCN(c2ccc(F)cc2)CC1)c1cccs1 (configuration not stated)	none (no result: ClpP mod, Sfp PPTase inh)
COc1ccc(-c2nc(CSCC(=O)NCCc3ccccc3)c(C)o2)cc1	ClpP mod 32µM (no result: Sfp PPTase inh, TCR act, uPA generation)
CC1(C)Cc2c(C#N)c(N)sc(=S)c2CS1	Sfp PPTase inh 15.8µM
S=c1[nH]c2ccccc2n1CCOc1ccccc1	Sfp PPTase inh 89µM
CCN1CCN(c2oc(-c3ccco3)nc2C#N)CC1	none
CCOc1ccc(CNC(=O)Cn2cc3c(n2)-c2c(oc(C(=O)N4CCOCC4)c2C)CC3)cc1	none (no result: Sfp PPTase inh, TCR act, uPA generation)
O=c1c2ccccc2sc2nc(C3CCCCC3)n(Cc3ccco3)c(=O)c12	none (no result: uPA generation)

Assay outcomes: PubChem BioAssay, National Center for Advancing Translational Sciences (NCATS)
